“And” between values parts separate entries of the source, which are not always exact repeats. Equal entries are not always repeated. Inconclusive results are not listed. The source holds several records for some structures; these can differ, active in one and inactive in another. The source made the active and inactive calls. Unless noted, calls follow the shape of the dose curve; as a rule, active = well fitted curve in the direction sought with a large enough effect in the repeat runs; inconclusive = weak or mixed curves; inactive = no such curve, though single readings can be large; an effect the other way counts as inactive or inconclusive.
Assays:
[1] = qHTS assay for small molecules that induce genotoxicity in human embryonic kidney cells expressing luciferase-tagged ATAD5 (AID 651632); also: nearly all actives have a fitted effect of over 15% in size
In short: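 Concentration-response screen for ATAD5 upregulation in HEK293T luciferase reporter cells; 16 hr treatment at 37C, then luminescence after 30 min with Amplite at room temperature.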

[2] = qHTS assay for small molecule agonists of the p53 signaling pathway - cell viability (AID 651633; calls by dose curve; also: nearly all actives have a fitted effect of over 30% in size; also: potency is read from the fitted curve at half-maximal effect)
In short: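 Viability counter-read: CellTiter-Glo luminescence (30 min, room temperature) in the same p53RE-bla plates. These plates had been exposed to compounds for 16 h at 37 C.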

[3] = qHTS assay for small molecules that induce genotoxicity in human embryonic kidney cells expressing luciferase-tagged ATAD5 - cell viability (AID 651634; calls by dose curve; also: nearly all actives have a fitted effect of over 25% in size)
In short: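 15.5 hr compound or vehicle exposure of HEK293T cells expressing luciferase-tagged ATAD5 at 37C; live-cell protease activity is read by fluorescence after 30 min of CellTiter-Fluor.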

[4] = qHTS assay for small molecule disruptors of the mitochondrial membrane potential (AID 720635); also: potency is read from the fitted curve at half-maximal effect
In short: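 Mitochondrial membrane potential tracked with Mito-MPS dye, red aggregates (ex 540/em 590 nm) against green monomers (ex 490/em 535 nm). Compound treatment 1 hr at 37C, dye 30 min in HepG2.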

[5] = qHTS assay to test for compound auto fluorescence at 535 nm (green) in HepG2 cells (AID 720675)
[6] = qHTS assay to test for compound auto fluorescence at 590 nm (red) in HEK293 cells (AID 720679)
In short: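 Red-channel autofluorescence (Ex/Em 540/590 nm; Rose Bengal sodium reference) was measured after overnight 37C, 5% CO2 exposure of attached HEK293 cells, 2,000 per well in medium with 10% dialyzed FBS.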

[7] = qHTS assay to test for compound auto fluorescence at 535 nm (green) in HEK293 cells (AID 720680)
[8] = qHTS assay to test for compound auto fluorescence at 460 nm (blue) in HEK293 cell free culture (AID 720681)
In short: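 Blue fluorescence (Ex 405/Em 460 nm, triamterene-equivalent) was read immediately after pin transfer of compound or DMSO into medium (DMEM, 10% FBS) without cells.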

[9] = qHTS assay to test for compound auto fluorescence at 535 nm (green) in HEK293 cell free culture (AID 720682)
In short: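 Measurement is a direct plate read of green fluorescence (485 nm in, 535 nm out) after compound addition to serum-supplemented DMEM lacking cells, with fluorescein used to express intensities.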

[10] = qHTS assay to test for compound auto fluorescence at 590 nm (red) in HEK293 cell free culture (AID 720683)
In short: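 Red-channel autofluorescence of compounds in culture medium (DMEM, 10% FBS), no cells, measured at 540/590 nm. Rose Bengal sodium is the reference fluorophore for equivalence.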

[11] = qHTS assay to test for compound auto fluorescence at 590 nm (red) in HepG2 cell free culture (AID 720684)
In short: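 No cells present: MEM + 10% FBS only. Compound pinned in, red label read (540/590 nm). Activity = fluorescence equivalent to Rose Bengal sodium.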

[12] = qHTS assay to test for compound auto fluorescence at 460 nm (blue) in HepG2 cell free culture (AID 720685)
In short: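 Cell-free plates of MEM plus 10% FBS received 23 nL compound or DMSO vehicle; blue-channel (405/460 nm) intensity scored against triamterene as reference fluorophore.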

[13] = qHTS assay to test for compound auto fluorescence at 535 nm (green) in HepG2 cell free culture (AID 720686)
[14] = qHTS assay to test for compound auto fluorescence at 460 nm (blue) in HepG2 cells (AID 720687)
In short: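 Blue-channel autofluorescence (Ex/Em 405/460 nm, triamterene-equivalent) was measured after 1 hr compound exposure at 37 C, 5% CO2. Cells were HepG2, plated overnight at 37 C in MEM plus 10% FBS.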

[15] = qHTS assay for small molecule disruptors of the mitochondrial membrane potential - cell viability (AID 720634; calls by dose curve;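 also: human HepG2 liver cancer cells; series mostly up to about 83 µM; nearly all actives have a fitted effect of over 20% in size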)
In short: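 In this qHTS format, HepG2 cells plated overnight were pinned with compound, incubated 1 hr, and assayed for ATP luminescence with CellTiter-Glo after m-MPI dye addition.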

[16] = qHTS assay to test for compound auto fluorescence at 590 nm (red) in HepG2 cells (AID 720674)
In short: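 1 hr compound incubation on HepG2 cells, 37 C, 5% CO2; plate read ex 540 nm / em 590 nm; intensities reported as Rose Bengal sodium equivalents.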

[17] = qHTS assay to test for compound auto fluorescence at 460 nm (blue) in HEK293 cells (AID 720678)
In short: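 Blue-channel (Ex/Em 405/460 nm) intensity measured in HEK293 cultures after overnight compound exposure at 37C; signal expressed relative to triamterene. Cells plated 2,000 per well in 10% dialyzed FBS medium and allowed 4-5 hr to attach.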

[18] = target: Glucocorticoid receptor (Homo sapiens) (UniProt P04150); experiment: qHTS assay to identify small molecule agonists of the glucocorticoid receptor (GR) signaling pathway (AID 720691; active = well fitted activation curve with a large enough effect in the signal ratio in the repeat runs, not every such curve was filed as active; the % refers to the signal ratio)
Chain of Glucocorticoid receptor (Homo sapiens) (P04150 whole entry, looked up): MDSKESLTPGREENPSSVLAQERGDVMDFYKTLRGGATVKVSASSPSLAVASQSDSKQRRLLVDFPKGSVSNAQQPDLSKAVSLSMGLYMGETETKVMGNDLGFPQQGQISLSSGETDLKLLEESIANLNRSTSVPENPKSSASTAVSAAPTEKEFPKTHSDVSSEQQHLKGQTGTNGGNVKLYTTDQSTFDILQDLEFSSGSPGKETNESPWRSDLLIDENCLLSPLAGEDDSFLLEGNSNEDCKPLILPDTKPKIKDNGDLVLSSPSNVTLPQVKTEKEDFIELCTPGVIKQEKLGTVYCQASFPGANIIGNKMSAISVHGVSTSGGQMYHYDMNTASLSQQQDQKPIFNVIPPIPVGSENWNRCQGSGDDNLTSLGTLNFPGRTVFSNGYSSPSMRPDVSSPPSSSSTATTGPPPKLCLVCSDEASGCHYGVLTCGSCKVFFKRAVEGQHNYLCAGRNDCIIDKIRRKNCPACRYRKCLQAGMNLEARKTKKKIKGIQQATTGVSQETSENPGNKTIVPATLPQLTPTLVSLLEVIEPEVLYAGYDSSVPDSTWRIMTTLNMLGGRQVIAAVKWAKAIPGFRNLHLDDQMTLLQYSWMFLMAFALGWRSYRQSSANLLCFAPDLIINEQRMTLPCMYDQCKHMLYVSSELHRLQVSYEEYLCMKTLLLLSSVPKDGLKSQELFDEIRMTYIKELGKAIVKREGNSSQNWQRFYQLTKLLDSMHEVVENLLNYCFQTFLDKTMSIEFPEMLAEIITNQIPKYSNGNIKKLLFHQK
In short: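 Measures GR pathway activation through a GRE-beta-lactamase reporter stably integrated in HeLa cells, with 18 h compound treatment at 37 C and fluorescence detection using a FRET substrate.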

[19] = target: Glucocorticoid receptor (Homo sapiens) (UniProt P04150); experiment: qHTS assay to identify small molecule antagonists of the glucocorticoid receptor (GR) signaling pathway (AID 720692; active = well fitted inhibition curve with a large enough effect in the signal ratio in the repeat runs, not every such curve was filed as active; the % refers to the signal ratio; also: potency is read from the fitted curve at half-maximal effect)
In short: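 Tox21 10K library screened in concentration-response for blockade of dexamethasone (5 nM final)-induced GRE-bla reporter activity in HeLa cells; 18 h treatment, fluorescence read.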

Measured: Potency

O=C1c2ccccc2C(=O)N1SC1CCCCC1
active: [4] 54.4 µM and 48.6 µM
68.5 µM (active) and inactive: [2]
not listed: [15] | [16] | [17] | [18] | [19]
inactive: all other assays above

CC1(C)CCC[C@]2(C)[C@H]3CCO[C@]3(C)CC[C@@H]12
not listed: [4] | [5] | [19]
inactive: all other assays above

Nc1cc(Cl)c(O)c(Cl)c1
active: [4] 7.7 µM
not listed: [2] | [8] | [17] | [19]
inactive: all other assays above

S=C([S-])NCCNC(=S)[S-].S=C([S-])NCCNC(=S)[S-].[Mn+2].[Zn+2]
not listed: [4] | [5] | [12] | [19]
inactive: all other assays above

Cc1ccc(C)cc1
not listed: [3] | [12] | [14] | [17]
inactive: all other assays above

CC(=O)[C@H]1CC[C@H]2[C@@H]3CCC4=CC(=O)CC[C@]4(C)[C@H]3CC[C@]12C
active: [4] 19.3 µM
not listed: [2] | [6] | [17] | [18] | [19]
inactive: all other assays above

[Cu+]
not listed: [4] | [5] | [18] | [19]
inactive: all other assays above

CC(C(=O)O)c1ccc2c(c1)[nH]c1ccc(Cl)cc12 (stereo not given)
not listed: [3] | [4] | [5] | [6] | [12]
inactive: all other assays above

CCCCCCCCCCCCOC(=O)c1ccc(O)cc1
active: [4] 3.46 µM
not listed: [5] | [12] | [15] | [18] | [19]
inactive: all other assays above

CCC(C)n1ncn(-c2ccc(N3CCN(c4ccc(OC[C@H]5CO[C@](Cn6cncn6)(c6ccc(Cl)cc6Cl)O5)cc4)CC3)cc2)c1=O (stereo not given in full)
not listed: [3] | [4] | [7] | [12] | [16] | [18] | [19]
inactive: all other assays above

CN1CCN(Cc2cc(-c3ccc4[nH]c(=O)oc4c3)co2)[C@@H](c2ccc(F)cc2)C1
active: [4] 14.8 µM | [19] 42 µM
not listed: [3]
inactive: all other assays above

Clc1sc(Cl)c(Cl)c1Cl
not listed: [3] | [4] | [6] | [18] | [19]
inactive: all other assays above

OCCN1CCN(CCCN2c3ccccc3Sc3ccc(C(F)(F)F)cc32)CC1
active: [2] 26.6 µM
not listed: [3] | [4] | [19]
inactive: all other assays above

CC[N+](CC)(CC)CCOC(=O)C(C1CCCC1)C1CCCC1
not listed: [3] | [18] | [19]
inactive: all other assays above

C=C(C)C(=O)OCCCCCCCCCC
not listed: [4] | [19]
inactive: all other assays above
